According to PubChem BioAssay:
For part of these data: Results with a measured potency or affinity are listed apart. Active and inactive are the calls of the source. Unless noted, the rule behind the calls is not given here.

Tests used:
[1] = antimalarial activity against Dd2 strain (AID 2302;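 active = growth inhibition above 50% at the single 2 µM test dose, taken to imply half-maximal potency below 2 µM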;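 note: 0% = DMSO untreated growth and 100% = chloroquine plus artemisinin killed control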); settings: P. falciparum Dd2 in RBCs, LDH growth readout, 72 h; at 2 µM; active compounds read high
[2] = HepG2 cytotoxicity, primary screen, cytotoxicity control for P. falciparum antimalarial project, cell-based, ATP luminescence (AID 2303;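 active = inhibition above 50%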;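 note: 0% = DMSO wells and 100% = digitonin-killed cells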); settings: HepG2 viability, 24-48 h, at 10 µM, active compounds read high
[3] = target: L-lactate dehydrogenase (Plasmodium falciparum (isolate CDC / Honduras)) (UniProt Q27743); assay: PfLDH activity inhibition – cell lysate, 3D7 strain, counter-screen for P. falciparum growth inhibition project (AID 2304);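 note: 0% = vehicle and 100% = reference inhibitor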; settings: P. falciparum 3D7 crude extract, LDH APAD/NBT absorbance; at 2 µM; active compounds read high
Chain of L-lactate dehydrogenase (Plasmodium falciparum (isolate CDC / Honduras)) (Q27743 whole entry, looked up): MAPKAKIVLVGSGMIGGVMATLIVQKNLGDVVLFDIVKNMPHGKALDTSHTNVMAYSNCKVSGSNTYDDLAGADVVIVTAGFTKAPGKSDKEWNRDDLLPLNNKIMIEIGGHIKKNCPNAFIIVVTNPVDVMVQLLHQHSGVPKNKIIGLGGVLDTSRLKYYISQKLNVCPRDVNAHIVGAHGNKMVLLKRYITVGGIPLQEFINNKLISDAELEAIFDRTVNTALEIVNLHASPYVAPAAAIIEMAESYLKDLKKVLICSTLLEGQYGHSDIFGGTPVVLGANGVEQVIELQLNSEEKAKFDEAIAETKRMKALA

[4] = inhibition of 3D7 malaria parasite growth – strain 3D7 (AID 2306);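 note: 0% = DMSO wells and 100% = chloroquine plus artemisinin control wells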; settings: P. falciparum 3D7 erythrocytic growth, LDH absorbance, 72 h; at 2 µM; active compounds read high
[5] = target: Calcium-dependent protein kinase 1 (Plasmodium falciparum (isolate 3D7)) (UniProt P62344); assay: PfCDPK1 kinase inhibitors, biochemical, TCAMS library (AID 1159585; cut-off not given, nearly all actives have IC50 up to about 0.98 µM;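 note: inhibitors leave more ATP so luminescence rises with inhibition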); settings: recombinant PfCDPK1, Kinase-Glo ATP depletion luminescence
Chain of Calcium-dependent protein kinase 1 (Plasmodium falciparum (isolate 3D7)) (P62344 whole entry, looked up): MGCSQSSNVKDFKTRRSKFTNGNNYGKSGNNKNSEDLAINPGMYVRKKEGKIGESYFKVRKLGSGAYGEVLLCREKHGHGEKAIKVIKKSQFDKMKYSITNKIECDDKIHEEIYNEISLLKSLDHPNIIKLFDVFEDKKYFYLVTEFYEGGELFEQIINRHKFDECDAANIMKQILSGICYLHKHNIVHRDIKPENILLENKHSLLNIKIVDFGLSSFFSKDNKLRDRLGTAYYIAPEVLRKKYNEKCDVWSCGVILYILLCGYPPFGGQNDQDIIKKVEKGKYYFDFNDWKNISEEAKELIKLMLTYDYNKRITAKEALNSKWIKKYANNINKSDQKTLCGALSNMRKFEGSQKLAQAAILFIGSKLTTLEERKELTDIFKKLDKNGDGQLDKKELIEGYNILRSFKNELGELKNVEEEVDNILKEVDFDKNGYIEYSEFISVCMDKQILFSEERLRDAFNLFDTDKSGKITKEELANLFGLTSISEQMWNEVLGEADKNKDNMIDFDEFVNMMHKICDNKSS

[6] = target: Plasmodium falciparum protein kinase 6 (PK6, PF3D7_1337100) (UniProt Q8IDW1); assay: PfPK6 kinase inhibitors, biochemical, TCAMS library (AID 1159586); settings: recombinant PfPK6, Kinase-Glo ATP depletion luminescence
Chain of Plasmodium falciparum protein kinase 6 (PK6, PF3D7_1337100) (Q8IDW1 1-305): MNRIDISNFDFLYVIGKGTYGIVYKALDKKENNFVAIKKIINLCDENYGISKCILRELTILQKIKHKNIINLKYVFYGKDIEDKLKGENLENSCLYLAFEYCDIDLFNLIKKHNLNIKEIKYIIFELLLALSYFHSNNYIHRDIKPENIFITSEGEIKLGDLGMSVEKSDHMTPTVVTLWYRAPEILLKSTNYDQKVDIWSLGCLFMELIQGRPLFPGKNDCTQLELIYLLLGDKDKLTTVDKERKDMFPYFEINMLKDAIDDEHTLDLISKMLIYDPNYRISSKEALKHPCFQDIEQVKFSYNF

[7] = target: Protein kinase 7 (PK7), Plasmodium falciparum 3D7 (PF3D7_0213400) (UniProt Q7YTF7); assay: inhibition of Plasmodium PK7 catalytic activity – biochemical, TCAMS antimalarial set, Kinase-Glo luminescence (AID 1159587); settings: recombinant PfPK7, Kinase-Glo ATP depletion luminescence
Chain of Protein kinase 7 (PK7), Plasmodium falciparum 3D7 (PF3D7_0213400) (Q7YTF7 1-343): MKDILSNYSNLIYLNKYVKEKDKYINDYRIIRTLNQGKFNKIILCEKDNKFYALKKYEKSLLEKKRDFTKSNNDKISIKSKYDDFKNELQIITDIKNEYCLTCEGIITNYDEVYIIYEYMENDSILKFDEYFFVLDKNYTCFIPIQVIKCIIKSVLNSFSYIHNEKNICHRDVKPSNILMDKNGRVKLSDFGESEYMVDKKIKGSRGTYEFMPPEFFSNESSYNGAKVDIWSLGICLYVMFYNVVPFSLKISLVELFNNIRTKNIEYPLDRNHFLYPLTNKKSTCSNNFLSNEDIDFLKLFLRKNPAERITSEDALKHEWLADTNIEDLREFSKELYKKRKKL

[8] = target: Calcium-dependent protein kinase 4 (Plasmodium falciparum (isolate 3D7)) (UniProt Q8IBS5); assay: PfCDPK4 kinase inhibitors, biochemical, TCAMS library (AID 1159588; cut-off not given, nearly all actives have IC50 up to about 0.91 µM); settings: recombinant PfCDPK4, Kinase-Glo ATP depletion luminescence
Chain of Calcium-dependent protein kinase 4 (Plasmodium falciparum (isolate 3D7)) (Q8IBS5 whole entry, looked up): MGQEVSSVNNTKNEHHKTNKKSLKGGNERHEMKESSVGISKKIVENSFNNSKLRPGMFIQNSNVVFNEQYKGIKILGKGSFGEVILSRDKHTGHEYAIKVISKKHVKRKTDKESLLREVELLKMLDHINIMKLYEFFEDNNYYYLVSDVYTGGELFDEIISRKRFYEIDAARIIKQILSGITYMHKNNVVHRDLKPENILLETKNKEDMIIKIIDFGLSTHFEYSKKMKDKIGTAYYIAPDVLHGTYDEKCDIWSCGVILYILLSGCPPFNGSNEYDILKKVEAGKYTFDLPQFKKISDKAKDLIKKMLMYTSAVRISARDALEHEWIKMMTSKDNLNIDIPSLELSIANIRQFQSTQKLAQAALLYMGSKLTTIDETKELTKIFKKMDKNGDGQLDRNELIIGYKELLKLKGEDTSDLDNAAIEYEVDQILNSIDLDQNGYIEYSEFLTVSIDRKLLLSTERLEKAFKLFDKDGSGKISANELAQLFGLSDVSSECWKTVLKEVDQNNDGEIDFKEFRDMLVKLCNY

CCOc1cc(CC)ccc1C1CCN(CCCCNC(=O)c2ccc(NC(=O)c3ccc(Cl)cc3)cc2)CC1
active: growth inhibition [1] 58% | growth inhibition [4] 101%
inactive: inhibition [2] 11% | inhibition [3] 5% | outcome [5] | outcome [6] | outcome [7] | outcome [8]

O=C(/C=C/c1ccc(Cl)c(Cl)c1)N1CCC(CN2CCC(Cc3cc4ccccc4[nH]3)CC2)CC1
active: growth inhibition [1] 56% | growth inhibition [4] 96%
inactive: inhibition [2] 49% | inhibition [3] -3% | outcome [5] | outcome [6] | outcome [7] | outcome [8]

C=CCn1c(Cc2ccccc2)nnc1Sc1ccc(C#N)c([N+](=O)[O-])c1
active: growth inhibition [4] 86%
inactive: growth inhibition [1] 43% | inhibition [2] 7% | inhibition [3] 2% | outcome [5] | outcome [6] | outcome [7] | outcome [8]

CC(C)c1ccc(NC(=O)Nc2ccc(Cn3ncc(N4CCCNCC4)c(Cl)c3=O)cc2)cc1
inactive: growth inhibition [1] 27% | inhibition [2] 11% | inhibition [3] 2% | outcome [5] | outcome [6] | outcome [7] | outcome [8]
active: growth inhibition [4] 85%

Cc1cccc2[nH]c(-c3cccc(-c4cccc(C(=O)NCCc5cn(C)cn5)c4)c3)nc12
active: growth inhibition [1] 78% | growth inhibition [4] 101%
inactive: inhibition [2] 12% | inhibition [3] 8% | outcome [5] | outcome [6] | outcome [7] | outcome [8]

COc1ccc2nccc([C@@H](O)CN3CCC(NC(=O)c4ccc5cc[nH]c5c4)CC3)c2c1
inactive: growth inhibition [1] 23% | inhibition [2] 21% | inhibition [3] -6% | outcome [5] | outcome [6] | outcome [7] | outcome [8]
active: growth inhibition [4] 91%

C=CCN1CCC(N(Cc2cccc(Oc3ccccc3)c2)C(=O)C(c2ccccc2)c2ccccc2)CC1
active: growth inhibition [1] 79% | growth inhibition [4] 87%
inactive: inhibition [2] 7% | inhibition [3] -5% | outcome [5] | outcome [6] | outcome [7] | outcome [8]

CCCCNc1cc(C)nc(NCc2ccccc2)n1
inactive: growth inhibition [1] 37% | inhibition [2] 23% | inhibition [3] 3% | outcome [5] | outcome [6] | outcome [7] | outcome [8]
active: growth inhibition [4] 97%

Cc1cccc(Cl)c1S(=O)(=O)N1CCCCC(c2ccc(C(F)(F)F)cc2)=N1
active: growth inhibition [1] 100% | growth inhibition [4] 100%
inactive: inhibition [2] 5% | inhibition [3] 1% | outcome [5] | outcome [6] | outcome [7] | outcome [8]

Cc1cc(NC(=O)c2ccco2)ccc1OC1CCN(Cc2ccc(C#N)cc2)CC1
active: growth inhibition [1] 89% | growth inhibition [4] 92%
inactive: inhibition [2] 2% | inhibition [3] -1% | outcome [5] | outcome [6] | outcome [7] | outcome [8]

O=C(NCC(CCN1CCC(c2c[nH]c3ccccc23)CC1)c1ccccc1)Nc1ccc(Cl)c(Cl)c1 (stereo not drawn)
inactive: inhibition [2] 46% | inhibition [3] 5% | outcome [5] | outcome [6] | outcome [7] | outcome [8]
active: growth inhibition [1] 53% | growth inhibition [4] 101%

O=C(c1cnn(-c2ccccc2)c1C(F)(F)F)N1CCN(c2ccnc3cc(Cl)ccc23)CC1
inactive: inhibition [2] 34% | inhibition [3] 6% | outcome [5] | outcome [6] | outcome [7] | outcome [8]
active: growth inhibition [1] 94% | growth inhibition [4] 89%

CCc1cn2c3c(cc(C(=O)N[C@@H](Cc4ccccc4)[C@H](O)CN[C@@H](C)CC)cc13)N(C)S(=O)(=O)CC2
active: growth inhibition [1] 98% | growth inhibition [4] 99%
inactive: inhibition [2] 2% | inhibition [3] -2% | outcome [5] | outcome [6] | outcome [7] | outcome [8]

O=[N+]([O-])c1cc(/C=N/Nc2nc3ccccc3[nH]2)ccc1O
active: growth inhibition [4] 98%
inactive: growth inhibition [1] 14% | inhibition [2] -7% | inhibition [3] -5% | outcome [5] | outcome [6] | outcome [7] | outcome [8]

OCC1CCN(Cc2cccc(-c3cccc(-c4nc5ccc(C(F)(F)F)cc5[nH]4)c3)c2)CC1
active: growth inhibition [1] 101% | growth inhibition [4] 102%
inactive: inhibition [2] 24% | inhibition [3] -3% | outcome [5] | outcome [6] | outcome [7] | outcome [8]

CN1CCC(Oc2ccc(Nc3nccc(NCC(O)c4ccccc4)n3)cc2Cl)CC1 (stereo not drawn)
active: growth inhibition [1] 99% | growth inhibition [4] 102%
inactive: inhibition [2] 46% | inhibition [3] 0% | outcome [5] | outcome [6] | outcome [7] | outcome [8]

c1ccn2c(-c3ncnc(NCc4ccc5c(c4)CCO5)n3)cnc2c1
inactive: growth inhibition [1] 47% | inhibition [2] 12% | inhibition [3] 0% | outcome [5] | outcome [6] | outcome [7] | outcome [8]
active: growth inhibition [4] 86%

O=C(NC1CCN(CCCc2ccccc2)CC1)c1ccc(-c2cccc(C(F)(F)F)c2)s1
inactive: growth inhibition [1] 47% | inhibition [3] 1% | outcome [5] | outcome [6] | outcome [7] | outcome [8]
active: inhibition [2] 93% | growth inhibition [4] 95%

COc1ccc(CCCN2C(=O)C(c3ccccc3)(c3ccccc3)N=C2N)cc1
inactive: inhibition [2] 21% | inhibition [3] 5% | outcome [5] | outcome [6] | outcome [7] | outcome [8]
active: growth inhibition [1] 76% | growth inhibition [4] 94%

Cc1cccc2[nH]c(-c3cccc(-c4ccc(NC(=O)Nc5ccc(Cl)cc5)cc4)c3)nc12
active: growth inhibition [1] 96% | inhibition [2] 63% | growth inhibition [4] 100%
inactive: inhibition [3] 0% | outcome [5] | outcome [6] | outcome [7] | outcome [8]

O=C(NCc1ccc(C(=O)NCc2cccc3ccccc23)cc1)c1ccc(O)c(-c2ccc(Cl)c(Cl)c2)c1
active: growth inhibition [4] 100%
inactive: growth inhibition [1] 31% | inhibition [2] -10% | inhibition [3] -2% | outcome [5] | outcome [6] | outcome [7] | outcome [8]

CC[C@H](C)CNC(=O)c1ccnc(-c2cccc(CN(C)C3CCN(C)CC3)c2)c1
active: growth inhibition [4] 100%
inactive: growth inhibition [1] 33% | inhibition [2] -19% | inhibition [3] -1% | outcome [5] | outcome [6] | outcome [7] | outcome [8]

Cc1nc2ccc(NC(=O)c3cc(S(=O)(=O)N(C)C)ccc3Cl)cc2s1
active: growth inhibition [1] 77% | growth inhibition [4] 91%
inactive: inhibition [2] 20% | inhibition [3] -2% | outcome [5] | outcome [6] | outcome [7] | outcome [8]

CCCN(CCC)S(=O)(=O)c1ccc(C(=O)N2CCC(C(=O)OCC)CC2)cc1
active: growth inhibition [4] 98%
inactive: growth inhibition [1] 41% | inhibition [2] 26% | inhibition [3] 1% | outcome [5] | outcome [6] | outcome [7] | outcome [8]

CC[C@H](C)CNC(=O)c1cncc(-c2ccc(CN(C)C3CCN(C)CC3)cc2)c1
active: growth inhibition [1] 97% | growth inhibition [4] 101%
inactive: inhibition [2] -16% | inhibition [3] -2% | outcome [5] | outcome [6] | outcome [7] | outcome [8]

CN1CCN(CCc2ccc(N=Cc3c(=O)[nH]c4ccc5[nH]cccc5c34)cc2)CC1
active: growth inhibition [1] 98% | inhibition [2] 51% | growth inhibition [4] 102%
inactive: inhibition [3] 6% | outcome [5] | outcome [6] | outcome [7] | outcome [8]

COc1ccc(C2CC(c3cccs3)=NN2C(=O)CNc2cccc(C#N)c2)cc1OC (stereo not drawn)
inactive: growth inhibition [1] 35% | inhibition [2] 8% | inhibition [3] -4% | outcome [5] | outcome [6] | outcome [7] | outcome [8]
active: growth inhibition [4] 87%

O=C(Nc1ccc(Cl)cc1)c1cc(Cl)cc2[nH]c(C(F)(F)F)nc12
inactive: inhibition [3] 2% | outcome [5] | outcome [6] | outcome [7] | outcome [8]
active: growth inhibition [1] 100% | inhibition [2] 87% | growth inhibition [4] 100%

CN1CCCC(CN2CCN(Cc3ccc(-c4cccc(-c5nc6ccc(F)cc6[nH]5)c4)cc3)CC2)C1 (stereo not drawn)
active: growth inhibition [1] 99% | inhibition [2] 92% | growth inhibition [4] 100%
inactive: inhibition [3] -2% | outcome [5] | outcome [6] | outcome [7] | outcome [8]

CCOC(=O)c1c(CN2CCCC2)n(-c2ccccc2)c2cc(Br)c(O)cc12
inactive: inhibition [2] -2% | inhibition [3] -2% | outcome [5] | outcome [6] | outcome [7] | outcome [8]
active: growth inhibition [1] 53% | growth inhibition [4] 83%

COc1cccc(NC(=O)COc2ccc(C(=O)Nc3nc4ccccc4[nH]3)cc2)c1
inactive: growth inhibition [1] 29% | inhibition [2] 19% | inhibition [3] 0% | outcome [5] | outcome [6] | outcome [7] | outcome [8]
active: growth inhibition [4] 99%

CCOC(=O)c1c(CSc2ccccc2)oc2cc(CN(C)C)c(O)c(Cl)c12
active: growth inhibition [1] 70% | growth inhibition [4] 99%
inactive: inhibition [2] 12% | inhibition [3] -4% | outcome [5] | outcome [6] | outcome [7] | outcome [8]

O=C(Cn1c(SCc2cccc(F)c2F)cc(=O)c2ccccc21)N(CCc1cnc[nH]1)Cc1ccc(-c2ccc(C(F)(F)F)cc2)cc1
active: growth inhibition [1] 72% | growth inhibition [4] 101%
inactive: inhibition [2] 18% | inhibition [3] 7% | outcome [5] | outcome [6] | outcome [7] | outcome [8]

Cc1noc(-c2ccccc2)c1CN1CCCC2(CC(C(=O)NCc3cccc(F)c3F)=NO2)C1 (stereo not drawn)
active: growth inhibition [4] 85%
inactive: growth inhibition [1] 28% | inhibition [2] -1% | inhibition [3] -1% | outcome [5] | outcome [6] | outcome [7] | outcome [8]

CS(=O)(=O)NCCCNCc1cccc(-c2cccc(-c3nc4ccc(C(F)(F)F)cc4[nH]3)c2)c1
inactive: inhibition [2] 17% | inhibition [3] 5% | outcome [5] | outcome [6] | outcome [7] | outcome [8]
active: growth inhibition [1] 100% | growth inhibition [4] 99%

CN(Cc1ccccc1)C(=O)CCNS(=O)(=O)c1cc(Br)cnc1N
active: growth inhibition [1] 61% | growth inhibition [4] 91%
inactive: inhibition [2] -5% | inhibition [3] 4% | outcome [5] | outcome [6] | outcome [7] | outcome [8]
